The results in this text go back to PubChem BioAssay (NCATS).

Inconclusive results are not listed. A call without a number means that no potency is given here. Active and inactive are the calls of the source. Calls come from the whole dose curve; as a rule, active = well fitted inhibition curve with a large enough effect; inconclusive = small, poorly fitted or top-dose-only effect; inactive = no such curve, though single readings can be large or run the other way.

For this test, the target named is Retinaldehyde dehydrogenase 3 (Homo sapiens) (UniProt P47895). Kind of test: qHTS for Inhibitors of the Aldehyde Dehydrogenase Family (ALDH1A3) Primary screen (AID 2061315). The conditions noted are these: ALDH inhibition qHTS; series mostly up to 56 µM. In general terms: Quantitative high-throughput screening tests each substance at several concentrations.
Take `C=C1C(=O)O[C@H]2C1[C@H](OC(=O)/C(=C/CO)COC(=O)/C(C)=C/CO)CC(=C)[C@@H]1CC(=O)[C@@H](C)[C@@H]12` (stereo not given in full): the Potency entry is “inactive”.
On to `COc1ccc(CC(NC(C)=O)C(=O)O)cc1` (stereo not given), for which the Potency result was “inactive”.
Consider `CN(C)c1cccc(-c2ncnc(N3CCC(C(N)=O)CC3)n2)c1`, for which the Potency result is “inactive”.
Take `CCOc1ccc(CCNC(=O)CN(C)C)cc1OCC`: the Potency entry was “inactive”.
The result for `O=C1CCCC2=C1C1(CCSCC1)N=C(Nc1nc3ccccc3o1)N2` reads “inactive”; that for `N#Cc1c(-c2ccc(-c3ccccc3)cc2)no[n+]1[O-]`, “inactive”.
The result for `O=C1CCc2cc([S+](=O)([O-])Nc3ccc(Cl)c(Cl)c3)c(NCCCO)cc2N1` reads “inactive”.
The result for `CN(C)c1cccc(-c2nnc(N3CCC(C(N)=O)CC3)s2)c1` reads “inactive”; that for `O=c1c2ccccc2nc2sc(NCc3ccc([S+](=O)([O-])c4ccccc4)cc3)nn12`, “inactive”.
With `CC(C)c1ccc(NC(=O)C(c2ccccc2)N(C)C(=O)Cc2c[nH]c3ccccc23)cc1` (stereo not given), the Potency result is “inactive”.
The result for `COc1cc2c(cc1OC)CN(C(=O)/C=C/c1c(-c3ccccc3)n(C)c3ncccc13)CC2` reads “inactive”.
Turning to `O=C(Cc1nnc(-c2ccncc2)s1)Nc1ccc(F)c(C(F)(F)F)c1`, the Potency entry is “inactive”.
Regarding `O=C(Cc1ccc(Cl)c(Cl)c1)Nc1ccc(S(=O)(=O)Nc2cccc(O)c2)cc1`, the Potency entry was “inactive”.
The value for `Cn1c2cc([N+](=O)[O-])sc2c2cnn(Cc3ccccc3F)c(=O)c21` was “inactive”.
Regarding `O=c1c2ccc(-c3cn[nH]c3)cc2nc2sc(Nc3ccc4c(c3)CCC4)nn12`, the Potency result is “inactive”.
In the case of `Cc1ccc(N2CCN(C(=S)Nc3cc(C)ccn3)CC2)cc1`, the Potency entry was “inactive”.
The value for `Cc1cc(C)nc(NC(=S)N2CCN(c3cc(C(F)(F)F)nc4ccc(C(F)(F)F)cc34)CC2)c1` was “inactive”.
The result for `O=C(NC1CCCc2c1cnn2CCO)c1ccccn1` (stereo not given) reads “inactive”; that for `O=c1c2ccccc2nc2sc(NCc3ccc(Sc4ccccc4)cc3)nn12`, “inactive”.
The result for `CN1CCN(c2cccc(Nc3nn4c(=O)c5ccc(Br)cc5nc4s3)c2)CC1` reads “inactive”.
For the compound `CC(C)(C)OC(=O)N1CCN(c2ccc(OCc3ccc(-c4ccc(C#N)cc4)o3)cc2)CC1`, the Potency entry was “inactive”.
The value for `Cc1ccc(C)c(SC2=N[S+](=O)([O-])c3cc(C(=O)Nc4ccc5ncccc5c4)ccc32)c1` was “inactive”.
`COc1ccc(C2c3ccc4ccccc4c3Oc3ncn(CCN4CCOCC4)c(=N)c32)cc1OC` (stereo not given): the Potency entry is “inactive”.
The value for `O=C(Nc1ccc2ccccc2c1)Nc1nnc(-c2ccccn2)s1` was “inactive”; that for `Cc1cc(C)nc(NC(=S)N2CCN(c3ccc(Cl)nn3)CC2)c1` was “inactive”; that for `S=C(Nc1cc(Cl)ccn1)N1CCN(c2ccc(Cl)cc2Cl)CC1` was “inactive”.
Take `CC(=O)NC(c1ccco1)c1cc(Cl)c2ccc(N(C)C)nc2c1O` (stereo not given): the Potency entry is “inactive”.
`COCCNc1ccc(NC(=O)c2cccs2)cn1`: the Potency result was “inactive”.
The value for `CC(C)c1ccc(-n2ncc3c(=O)n(CC(=O)Nc4cc(F)ccc4Cl)cnc32)cc1` was “inactive”.
The result for `N#Cc1nc(-c2cccc3ccccc23)oc1Nc1ccccc1` reads “inactive”; that for `O=C1CCCC2=C1C(c1ccn[nH]1)N=C(Nc1nc3ccccc3o1)N2` (stereo not given), “inactive”; that for `Cc1ccc(NS(=O)(=O)c2cc3c(cc2C)NC(=O)CO3)cc1C`, “inactive”.
Consider `CNc1oc(-c2cccc3ccccc23)nc1C(=O)Nc1cccc(C#N)c1`, for which the Potency entry is “inactive”.
With `O=C(Nc1ccc(-c2nc3ccccc3[nH]2)cc1)c1ccc(-c2ccccc2)cc1`, the Potency entry is “inactive”.
Consider `Cc1cc(NS(=O)(=O)c2ccc(NS(=O)(=O)Cc3ccc(Cl)c(Cl)c3)cc2)no1`, for which the Potency entry is “inactive”.
The value for `COc1ccc(-c2ccc3ncnc(NCc4cccs4)c3c2)cc1OC` was “inactive”.
The result for `Cc1ccc(CN(C)c2nc(-c3ccccc3C(F)(F)F)nc3ccccc23)cc1` reads “inactive”; that for `CCCCOc1ccc(S(=O)(=O)n2c(C)nc3ccccc32)cc1`, “inactive”; that for `O=C(Nc1ccc(-c2nc3ccccc3[nH]2)cc1)c1ccc2ncsc2c1`, “inactive”.
The result for `Cc1ccnc(NC(=S)N2CCN(c3cccc(C(F)(F)F)c3)CC2)n1` reads “inactive”.
